# Hits are enriched below; roughly 0.36% of the tested compounds scored in any of these assays.
# Ba CapD inh: inhibitors of Bacillus anthracis CapD enzyme | purified CapD enzyme, fluorescence intensity read-out; stronger effect = lower value | z-score (no concentration beside the values) | actives 0.23% (n = 140,000); in the data active = z-score mostly below about -2.9, no sharp cut-off; inactive = mostly above about -1.9
# AID504770: E. coli YBA685 growth inhibition, screen for V. cholerae RctB inhibitors; AID 504770; z-score (no concentration beside the values); actives 0.27% (n = 130,000); E. coli YBA685 rctB-dependent plasmid, OD600 growth, 3 h; stronger effect = lower value; in the data active = z-score below about -2, passing the limit was not always enough
# * = called active by the depositor; x = no result shown.
SMILES,Ba CapD inh,AID504770
Cc1ccc(N2C(=O)C=CC2=O)cc1,x,-1.4
CCc1cccc(NC(=O)CCc2nc(-c3ccc(C)cc3)no2)c1,-1.1,0.1
CCOc1ccc(NC(C)C(=O)N/N=C/c2ccc(N(C)C)cc2)cc1 (stereo not given),20,1.5
O=C1N(Cc2ccccc2)c2cccc3cccc(c23)N1Cc1ccccc1,0.74,-0.15
CCOc1cc(/C=C2\SC(=S)N(C(C(=O)O)C(C)C)C2=O)ccc1O (stereo not given),-4.8*,-0.15
CCOC(=O)C(O)c1ccc2c(c1)CCO2 (stereo not given),-0.04,x
NNc1ccc(Br)cc1,0.14,-6.3*
CCCCOc1ccc(-c2csc(-c3cc4cc(Cl)ccc4oc3=O)n2)cc1,-1.2,x
N#Cc1c(Nc2ccccc2)s[nH]c1=O,0.23,-2.6*
NC(=O)C(c1cccc(C(F)(F)F)c1)c1ncc(C(F)(F)F)cc1Cl (stereo not given),-0.79,x
O=S1(=O)CCC(NC(=S)SCCOc2ccccc2)C1 (stereo not given),0.51,-3*
Cc1ccc(CNC(=O)c2ccc(N3CC4CC(C3)c3cccc(=O)n3C4)c(NS(=O)(=O)c3ccc(F)c(C)c3)c2)cc1 (stereo not given),0.18,x
CN1/C(=C\C=Nc2cccc(C(=O)O)c2)C(C)(C)c2ccccc21,-0.36,0.95
CNC(=S)NCCN1C(=O)S/C(=C\c2cccnc2)C1=O,x,-3*
CCC1CCCCN1C(=O)CSc1ccc(Cl)cc1 (stereo not given),-0.29,-0.15
NC(=O)C1CCN(C(=O)CSc2nccc(-c3ccccc3)n2)CC1,x,-0.35
O=C(Cc1ccccc1)NC1CCS(=O)(=O)C1 (stereo not given),x,-0.1
C[n+]1c(/C=C/Nc2ccccc2)sc2ccccc21,-4.4*,1.4
CNS(=O)(=O)c1cccc(C(=O)OCC(=O)Nc2ncc(Cl)cc2Cl)c1,x,-0.9
O=C(NCCCSc1ccccc1)Nc1ccccc1,x,0.05
CC(=O)N(c1ccc(Cl)cc1)C1C=CS(=O)(=O)C1 (stereo not given),-0.61,-2.5*
O=c1cccc2n1CC1CC2CN(c2nc(N3CCCC3)nc(N3CCCC3)n2)C1 (stereo not given),1.7,x
O=C(NC1C2CC3CC(C2)CC1C3)c1cc(F)c(F)cc1Cl (stereo not given),0.4,-0.3
O=C1C=CC(=O)N1c1ccccc1,-0.57,-7*
COC(=O)C(CC(=O)c1cccs1)c1ccccc1 (stereo not given),0.065,0.15
SMILES,Ba CapD inh,AID504770
N#C/C(C(N)=O)=C(/S)Nc1ccccc1,x,-3.8*
Nc1nc(SCC(=O)c2ccc(Cl)cc2)n[nH]1,-0.34,-2.6*
O=c1[nH]c(=S)[nH]c(O)c1N=Nc1ccc(O)cc1,-3.9*,-2
CCOc1cc(C2NC(=O)NC(C)=C2C(=O)Nc2ccccc2C)ccc1O (stereo not given),0.14,x
CCOc1ccc(C(=O)NC(C(=O)Nc2ccc(S(=O)(=O)N(C)C)cc2)C(C)C)cc1 (stereo not given),x,-5*
N#CC(C#N)=Cc1c(Cl)nc2sccn12,x,-1.4
CCOC(=O)C1=C(CSc2nc(C)cc(C)c2C#N)OC(N)=C(C#N)C1c1ccc(F)cc1 (stereo not given),0.16,x
Oc1c(Br)cc(Br)c2cccnc12,0.27,-0.35
Cc1c(Cl)cccc1N1CC(C)(C)C1=O,-0.43,-0.4
COc1cc(CC(=O)OCC(N)=O)cc(OC)c1OC,x,0.85
O=C(Cc1cccs1)Nc1nnc(SCC(=O)N2CCCCCC2)s1,-0.29,-0.2
Cc1ccc2c(c1C)NC(C(=O)O)C1CC=CC21 (stereo not given),x,-0.15
Cn1c(C(=O)NCc2ccco2)cc2ccccc21,-0.17,x
CNC(=O)C1c2ccccc2Oc2ccccc21,x,0.85
COc1ccc(CCNC(=O)C(C(C)C)N2C(=O)c3ccccc3C2=O)cc1 (stereo not given),-4.8*,0.45
Cc1cccc(CCNC(=O)[C@H](Cc2ccccc2)N2Cc3ccccc3C2=O)c1,-0.085,-0.7
CCn1c(SCC(=O)c2ccccc2)nnc1-c1c[nH]c2ccccc12,x,-0.2
CCOC(=O)c1c(Nc2ccc(OC)c(Cl)c2)n[nH]c1C,x,3
CCc1[nH]c(=O)c(C#N)c2c1CCCC2,42,0.2
O=C1C=CC(=O)N1c1ccccc1Br,-0.59,-3.3*
CCN1C(=O)/C(=C\c2ccco2)C(C(=O)OC)=C1C,-0.87,-0.2
COc1ccc(C2NS(=O)(=O)N=C3CCCN32)c(OC)c1 (stereo not given),x,0.2
CC(=O)Oc1ccc(C2Nc3ccc(C(=O)O)cc3C3C=CCC32)c(OC(C)=O)c1 (stereo not given),-4.4*,x
CC(=O)Nc1ccc2nc(C)sc2c1,-5.7*,-1.2
COc1ccc(N(C)Cc2ncccc2Oc2nc(OC)cc(OC)n2)cc1,0.025,x
SMILES,Ba CapD inh,AID504770
O=C(O)C1Nc2ccccc2C2C=CCC12 (stereo not given),-8.8*,0.35
CCc1c(C)nc(N)nc1N1NC1=S,-1,-0.05
c1ccc2sc3c(-c4ccncc4)sc4ccccc4[nH]c-3nc2c1,-4.1*,-0.4
CCOC(=O)c1c[nH]c(=S)[nH]1,0.14,x
CC(C)CNC(=O)c1cccc(S(=O)(=O)N2CCCCC2)c1,0.065,-4.8*
CCCCNC(=O)Cn1nc(Cc2ccncc2)c2ccccc2c1=O,-0.4,0.05
Nc1ncnc(Nc2ccc(Cl)c(Cl)c2)n1,-0.33,x
CC(C(=O)Nc1ccc(C#N)cc1)N1CCN(S(=O)(=O)/C=C/c2ccccc2)CC1 (stereo not given),x,-0.35
CCOC(=O)c1ccc(/N=C/N(C)C)o1,x,-0.05
O=C(O)c1ccc(C2Nc3ccccc3C3C=CCC32)cc1 (stereo not given),-7.9*,2.5
C=C1c2cccc(O)c2C(O)=C2C(=O)[C@]3(O)C(O)=C(C(N)=O)C(=O)[C@@H](N(C)C)[C@@H]3[C@@H](O)[C@H]12,-0.36,-3.4*
COC(=O)c1c(N2C(=O)CCC2=O)sc2c1CCCC2,-0.46,-3.2*
O=C(NC1CCCc2ccccc21)c1cc(C2CC2)[nH]n1 (stereo not given),-0.015,0.35
O=C(N/N=C/c1ccccc1C(=O)O)c1ccc([N+](=O)[O-])o1,-2,x
CC(=O)OCCNc1nc(-c2ccccc2)nc2ccccc12,1.4,-0.65
N#CC(C#N)=NNc1cc(Cl)cc(Cl)c1,-0.92,x
Cn1ncc(Br)c1C(=O)NN,0.18,0.2
CC1(C)CC(=O)C=C(Nc2ccccc2F)C1,x,-2.5*
CCOC(=O)C1=C(C)N=c2s/c(=C/c3ccc(O)cc3)c(=O)n2C1c1cc(OC)c(OC)cc1Br (stereo not given),-0.66,x
O=C(Nc1ccccc1Sc1ncc(-c2ccc(Cl)cc2)cn1)c1cc(Cl)nc(Cl)c1,-0.52,x
COc1cccc(NC(=O)c2sc3nc4c(c(-c5ccco5)c3c2N)CCCC4)c1,-0.21,x
O=C(OCC1CCCN(Cc2ccccc2F)C1)N1CCN(c2cc(C(F)(F)F)ccn2)CC1 (stereo not given),68,x
CCOC(=O)c1ccc2c(c1)c(C)c(C)n2C,2.8,-1.5
Cc1onc(-c2c(Cl)cccc2Cl)c1C(=O)Nc1ccccc1,-0.16,x
O=C(O)c1ccc(C(=O)O)c2c(-c3ccc4c(=O)n5c6ccccc6nc5c5ccc(C(=O)O)c3c45)ccc(C(=O)O)c12,-8.4*,x
O=C(NCCSc1ccc(Cl)cc1)Nc1ccccc1,11,-4.5*
Cc1ccc(C(=O)Nc2cccc(O)c2)cc1,-0.14,-2.4*
O=c1[nH]c(-c2cc(Br)ccc2OCc2ccccc2F)nc2sc3c(c12)CCCC3,2,x
N#Cc1ccc2c(c1)nc1c3ccc(C(=O)O)c4c(C(=O)O)ccc(c(=O)n21)c43,-1.1,x

# Screens from PubChem.
